Read-outs that look alike come from different tables or passages of the source.
Assays:
Settings in all cases: n = 1
MEK2 = tested on: T1, MEK2
T1 construct: gene MAP2K2

MEK3 = tested on: T2, MEK3
T2 construct: gene MAP2K3

MEK4 = tested on: T3, MEK4
T3 construct: gene MAP2K4

MEK5 = tested on: T4, MEK5
T4 construct: gene MAP2K5

MEK6 = tested on: T5, MEK6
T5 construct: gene MAP2K6

MELK = tested on: MELK
MERTK = tested on: MERTK
MET = tested on: MET
MINK = tested on: T6, MINK
T6 construct: gene MINK1

MKK7 = tested on: MKK7
[1] = concentration: 1 μM, replicates: in singlicate
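Note: KINOMEscan kinase panel screen.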

| Structure (SMILES) | %Inh (MEK2; [1]) [%] | %Inh (MEK3; [1]) [%] | %Inh (MEK4; [1]) [%] | %Inh (MEK5; [1]) [%] | %Inh (MEK6; [1]) [%] | %Inh (MELK; [1]) [%] | %Inh (MERTK; [1]) [%] | %Inh (MET; [1]) [%] | %Inh (MINK; [1]) [%] | %Inh (MKK7; [1]) [%] | %Inh (MEK2; 1 µM) [%] | %Inh (MEK3; 1 µM) [%] | %Inh (MEK4; 1 µM) [%] | %Inh (MEK5; 1 µM) [%] | %Inh (MEK6; 1 µM) [%] | %Inh (MELK; 1 µM) [%] | %Inh (MERTK; 1 µM) [%] | %Inh (MET; 1 µM) [%] | %Inh (MINK; 1 µM) [%] | %Inh (MKK7; 1 µM) [%] |
| --- | --- | --- | --- | --- | --- | --- | --- | --- | --- | --- | --- | --- | --- | --- | --- | --- | --- | --- | --- | --- |
| Cc1ccc(C(=O)Nc2ccc(Nc3ccnc4cc(-c5ccccn5)ccc34)cc2O)cc1.Cl [GW440146] | 0 | 0 | 19 | 100 | 0 | 0 | 33 | 0 | 36 | 0 |  |  |  |  |  |  |  |  |  |  |
| Fc1cc(Cl)ccc1Nc1ccnc2cc(I)ccc12 [GW551191] | 0 | 0 | 46 | 75 | 0 | 16 | 30 | 8 | 51 | 0 |  |  |  |  |  |  |  |  |  |  |
| Cc1ccccc1-n1cnc2c(N)ncnc21 [SKF-97510] | 0 | 0 | 0 | 0 | 20 | 0 | 7 | 0 | 0 | 0 |  |  |  |  |  |  |  |  |  |  |
| CS(=O)(=O)c1ccc(-c2nc3n(c2-c2ccncc2)CCC3)cc1 [SKF-105942] | 0 | 0 | 8 | 15 | 0 | 0 | 24 | 0 | 1 | 0 |  |  |  |  |  |  |  |  |  |  |
| Clc1cc(Cl)cc(Nc2ccnc(Nc3cc(Cl)cc(Cl)c3)n2)c1 [GSK175726] | 0 | 0 | 0 | 49 | 3 | 8 | 0 | 0 | 18 | 13 |  |  |  |  |  |  |  |  |  |  |
| Cc1c(O)cccc1Nc1ccnc2ccc(C(F)(F)F)cc12.Cl [GW466413] | 0 | 0 | 19 | 35 | 0 | 11 | 0 | 0 | 2 | 0 |  |  |  |  |  |  |  |  |  |  |
| COc1ccc(Nc2nccc(-c3cccc(NC(=O)c4cc5cc(F)ccc5[nH]4)c3)n2)cc1 [GSK1229782] | 0 | 22 | 28 | 96.1 | 3 | 10 | 47 | 0 | 55 | 21 |  |  |  |  |  |  |  |  |  |  |
| COc1cc2nccc(Nc3ccc(NC(=O)c4ccc(C)cc4)c(O)c3)c2cc1OC.Cl [GW440132] | 0 | 0 | 19 | 99.9 | 0 | 0 | 5 | 0 | 0 | 0 |  |  |  |  |  |  |  |  |  |  |
| C[C@@H]1CCCCN1c1cc(-c2ccc3c(N)n[nH]c3c2)nc(N)n1 [GSK2258759] | 0 | 0 | 8 | 7 | 14 | 0 | 11 | 0 | 15 | 0 |  |  |  |  |  |  |  |  |  |  |
| Cc1cccc(-c2nc(-c3ccc(S(C)(=O)=O)cc3)sc2-c2ccnc(NCCc3ccccc3)c2)c1 | 7 | 0 | 25 | 0 | 8 | 0 | 0 | 0 | 0 | 0 |  |  |  |  |  |  |  |  |  |  |
| O=C(Nc1n[nH]c2cc(-c3cccc(F)c3F)ccc12)C1CC1 [SB-733894] | 11 | 15 | 1 | 45 | 20 | 0 | 0 | 0 | 58 | 0 |  |  |  |  |  |  |  |  |  |  |
| Cl.O=C(Nc1cccc(-c2nn3ncccc3c2-c2ccnc(Nc3cccnc3)n2)c1)c1c(F)cccc1F [GSK312879] | 9 | 10 | 40 | 88 | 0 | 3 | 12 | 0 | 0 | 20 |  |  |  |  |  |  |  |  |  |  |
| Cn1cncc1-c1ccc2ncnc(Nc3ccc(OCc4ccccc4)cc3)c2c1 [GW320571] | 0 | 0 | 35 | 93.7 | 0 | 15 | 2 | 11 | 0 | 15 |  |  |  |  |  |  |  |  |  |  |
| Cn1ccc2ncnc(Oc3ccc(NC(=O)Nc4ccccc4)cc3)c21 | 20 | 20 | 0 | 39 | 0 | 16 | 0 | 28 | 16 | 20 |  |  |  |  |  |  |  |  |  |  |
| CC(C)(C)c1ccc(C(=O)Nc2cn3cc(-c4cccnc4)ccc3n2)cc1 | 36 | 13 | 0 | 95.4 | 32 | 33 | 26 | 0 | 52 | 0 |  |  |  |  |  |  |  |  |  |  |
| COc1cccc(NC(=O)NC2CCN(c3ccnc(Nc4ccc(F)cc4)n3)C2)c1 (centres unmarked) [GSK1379721] | 22 | 0 | 26 | 86 | 0 | 8 | 14 | 0 | 0 | 0 |  |  |  |  |  |  |  |  |  |  |
| Cc1cccc(-c2nc(C)cc(Nc3ccncc3)n2)n1 [GSK257997] | 0 | 0 | 32 | 8 | 0 | 0 | 18 | 0 | 6 | 0 |  |  |  |  |  |  |  |  |  |  |
| O=C(O)COc1ncnc2cc(-c3ccc4[nH]ncc4c3)sc12 | 7 | 17 | 37 | 38 | 0 | 21 | 0 | 1 | 12 | 0 |  |  |  |  |  |  |  |  |  |  |

| Structure (SMILES) | %Inh (MEK2; [1]) [%] | %Inh (MEK3; [1]) [%] | %Inh (MEK4; [1]) [%] | %Inh (MEK5; [1]) [%] | %Inh (MEK6; [1]) [%] | %Inh (MELK; [1]) [%] | %Inh (MERTK; [1]) [%] | %Inh (MET; [1]) [%] | %Inh (MINK; [1]) [%] | %Inh (MKK7; [1]) [%] | %Inh (MEK2; 1 µM) [%] | %Inh (MEK3; 1 µM) [%] | %Inh (MEK4; 1 µM) [%] | %Inh (MEK5; 1 µM) [%] | %Inh (MEK6; 1 µM) [%] | %Inh (MELK; 1 µM) [%] | %Inh (MERTK; 1 µM) [%] | %Inh (MET; 1 µM) [%] | %Inh (MINK; 1 µM) [%] | %Inh (MKK7; 1 µM) [%] |
| --- | --- | --- | --- | --- | --- | --- | --- | --- | --- | --- | --- | --- | --- | --- | --- | --- | --- | --- | --- | --- |
| COc1cccc(-c2cc(-c3c[nH]nc3-c3ccccn3)ccn2)c1 [GW680338] | 0 | 67 | 8 | 13 | 0 | 19 | 14 | 10 | 65 | 10 |  |  |  |  |  |  |  |  |  |  |
| Cc1ccc(NC(=O)Nc2cc(C(C)(C)C)nn2-c2ccccc2)cc1 [GSK1014915] | 0 | 0 | 12 | 2 | 0 | 26 | 15 | 0 | 0 | 0 |  |  |  |  |  |  |  |  |  |  |
| O=C(Nc1ccc2c(c1)OCO2)NC1CCN(c2ccnc(Nc3ccc(F)cc3)n2)C1 (centres unmarked) [GSK1379724] | 0 | 0 | 28 | 17 | 0 | 0 | 0 | 0 | 0 | 0 |  |  |  |  |  |  |  |  |  |  |
| Cn1ccc2ncnc(Oc3cccc(C(=O)Nc4ccccc4)c3)c21 | 23 | 19 | 30 | 14 | 0 | 9 | 0 | 8 | 12 | 21 |  |  |  |  |  |  |  |  |  |  |
| Cc1nnc(-c2ccc3occ(-c4ccc(S(C)=O)cc4)c3c2)[nH]1 (centres unmarked) | 1 | 19 | 37 | 42 | 0 | 0 | 13 | 5 | 17 | 18 |  |  |  |  |  |  |  |  |  |  |
| COc1cc2ncnc(Nc3ccc4nc(-c5ccccc5)[nH]c4c3)c2cc1OC.Cl [GW282450] | 0 | 3 | 21 | 90 | 0 | 7 | 0 | 0 | 1 | 0 |  |  |  |  |  |  |  |  |  |  |
| O=C(Nc1n[nH]c2nc(-c3nccs3)c(Br)cc12)C1CCCC1 [SB-742609] | 0 | 0 | 30 | 39 | 0 | 0 | 44 | 5 | 0 | 0 |  |  |  |  |  |  |  |  |  |  |
| Cc1ccc(NC(=O)Nc2cccc(C(F)(F)F)c2)cc1 [GSK955403] |  |  |  |  |  |  |  |  |  |  | 3 | 15 | 0 | 0 | 26 | 15 | 29 | 0 | 0 | 0 |
| Cc1cccc(-c2nc(Nc3ccc4[nH]ncc4c3)c3ccccc3n2)n1 [GW857175] | 24 | 19 | 51 | 40 | 0 | 25 | 11 | 2 | 19 | 12 |  |  |  |  |  |  |  |  |  |  |
| Cc1cccc(-c2nc(Nc3ccncc3)c3ccccc3n2)n1 [GW855857] | 25 | 0 | 0 | 14 | 0 | 11 | 9 | 25 | 33 | 0 |  |  |  |  |  |  |  |  |  |  |
| CC(C)(C)c1ccc(C(=O)Nc2cn3cc(Cl)ccc3n2)cc1 | 24 | 0 | 33 | 38 | 0 | 1 | 0 | 0 | 9 | 0 |  |  |  |  |  |  |  |  |  |  |
| Cn1ccc2ncnc(Oc3ccc(Nc4nc5ccccc5[nH]4)cc3)c21 | 0 | 0 | 0 | 11 | 0 | 0 | 8 | 0 | 0 | 0 |  |  |  |  |  |  |  |  |  |  |
| Nc1ncnc2[nH]c(-c3ccccc3)nc12 [AH5015] | 0 | 1 | 13 | 50 | 0 | 0 | 0 | 0 | 4 | 0 |  |  |  |  |  |  |  |  |  |  |
| CC(=O)Nc1nc2cnc(Nc3cc(NC(=O)c4cccc(CCC#N)c4)ccc3C)nc2s1 | 0 | 3 | 25 | 2 | 12 | 0 | 12 | 7 | 4 | 0 |  |  |  |  |  |  |  |  |  |  |
| Cc1cc(N2Cc3ccccc3C2)nc(Nc2ccc(S(=O)(=O)N3CCOCC3)cc2)n1.Cl [GSK1669917] | 0 | 0 | 0 | 9 | 0 | 0 | 9 | 0 | 20 | 0 |  |  |  |  |  |  |  |  |  |  |
| Cc1cc(NCC(c2ccccc2)c2ccccc2)nc(NCc2ccc(C(F)(F)F)cc2)n1 [GW497681] | 0 | 0 | 10 | 1 | 0 | 0 | 7 | 13 | 0 | 0 |  |  |  |  |  |  |  |  |  |  |
| O=C1NC(=O)C(N2CCc3ccccc32)=C1c1ccccc1Cl [SB-373598] | 0 | 0 | 9 | 8 | 0 | 12 | 27 | 17 | 4 | 20 |  |  |  |  |  |  |  |  |  |  |

From PMC5540273 (PLoS ONE, 2017)
